# Data: publication PMC5540273 (PLoS ONE, 2017)
# Like-named read-outs stand apart in the source and are kept apart here.
# Key:
# FGFR1 = conditions: concentration: 1 μM, replicates: in singlicate; n = 1
# FGFR2 = conditions: concentration: 1 μM, replicates: in singlicate; n = 1
# FGFR3 = conditions: concentration: 1 μM, replicates: in singlicate; n = 1
# FGFR4 = conditions: concentration: 1 μM, replicates: in singlicate; n = 1
# FGR = conditions: concentration: 1 μM, replicates: in singlicate; n = 1
# FLT1 = conditions: concentration: 1 μM, replicates: in singlicate; n = 1
# FLT3-autoinhibited = conditions: concentration: 1 μM, replicates: in singlicate; n = 1
# FLT3 = conditions: concentration: 1 μM, replicates: in singlicate; n = 1
# FLT4 = conditions: concentration: 1 μM, replicates: in singlicate; n = 1
# FRK = conditions: concentration: 1 μM, replicates: in singlicate; n = 1
# FYN = conditions: concentration: 1 μM, replicates: in singlicate; n = 1
# GAK = conditions: concentration: 1 μM, replicates: in singlicate; n = 1
# GCN2(Kin.Dom.2,S808G) = tested on: T1, GCN2(Kin.Dom.2,S808G); conditions: concentration: 1 μM, replicates: in singlicate; n = 1
# T1 construct: gene EIF2AK4
# GRK1 = conditions: concentration: 1 μM, replicates: in singlicate; n = 1
# GRK2 = tested on: T2, GRK2; conditions: concentration: 1 μM, replicates: in singlicate; n = 1
# T2 construct: gene ADRBK1
# GRK3 = tested on: T3, GRK3; conditions: concentration: 1 μM, replicates: in singlicate; n = 1
# T3 construct: gene ADRBK2
# GRK4 = conditions: concentration: 1 μM, replicates: in singlicate; n = 1
# GRK7 = conditions: concentration: 1 μM, replicates: in singlicate; n = 1
# GSK3A = conditions: concentration: 1 μM, replicates: in singlicate; n = 1
# GSK3B = conditions: n = 1
# [1] = concentration: 1 μM, replicates: in singlicate
# 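Also: KINOMEscan kinase panel screen.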
smiles,measurement,setting,value
Cl.Cl.NCC(C(=O)Nc1cc(Br)c(-c2ccnc3[nH]ccc23)s1)c1ccccc1 (centres unmarked) [GSK1269851],%Inh,FGFR1,30%
same,%Inh,FGFR2,8%
same,%Inh,FGFR3,27%
same,%Inh,FGFR4,44%
same,%Inh,FGR,55%
same,%Inh,FLT1,16%
same,%Inh,FLT3-autoinhibited,20%
same,%Inh,FLT3,86%
same,%Inh,FLT4,0%
same,%Inh,FRK,12%
same,%Inh,FYN,30%
same,%Inh,GAK,83%
same,%Inh,"GCN2(Kin.Dom.2,S808G)",0%
same,%Inh,GRK1,56%
same,%Inh,GRK2,13%
same,%Inh,GRK3,62%
same,%Inh,GRK4,86%
same,%Inh,GRK7,13%
same,%Inh,GSK3A,0%
same,%Inh,GSK3B; [1],7%
FC(F)(F)c1ccc(/C=C/c2cncnc2Nc2ccc3[nH]c(Cc4ccccc4)nc3c2)cc1 [GW709199],%Inh,FGFR1,20%
same,%Inh,FGFR2,0%
same,%Inh,FGFR3,0%
same,%Inh,FGFR4,4%
same,%Inh,FGR,34%
same,%Inh,FLT1,12%
same,%Inh,FLT3-autoinhibited,0%
same,%Inh,FLT3,19%
same,%Inh,FLT4,0%
same,%Inh,FRK,10%
same,%Inh,FYN,10%
same,%Inh,GAK,0%
same,%Inh,"GCN2(Kin.Dom.2,S808G)",0%
same,%Inh,GRK1,11%
same,%Inh,GRK2,0%
same,%Inh,GRK3,0%
same,%Inh,GRK4,18%
same,%Inh,GRK7,0%
same,%Inh,GSK3A,39%
same,%Inh,GSK3B; [1],0%
Cc1cccc(NC(=O)Nc2ccc(Oc3ncnc4ccn(C)c34)cc2)c1,%Inh,FGFR1,0%
same,%Inh,FGFR2,0%
same,%Inh,FGFR3,0%
same,%Inh,FGFR4,0%
same,%Inh,FGR,0%
same,%Inh,FLT1,99.3%
same,%Inh,FLT3-autoinhibited,64%
same,%Inh,FLT3,100%
same,%Inh,FLT4,73%
same,%Inh,FRK,10%
same,%Inh,FYN,0%
same,%Inh,GAK,0%
same,%Inh,"GCN2(Kin.Dom.2,S808G)",0%
same,%Inh,GRK1,4%
same,%Inh,GRK2,0%
same,%Inh,GRK3,0%
same,%Inh,GRK4,0%
same,%Inh,GRK7,0%
same,%Inh,GSK3A,0%
same,%Inh,GSK3B; [1],0%
O=C(Nc1cccc(Oc2ccc3nc(NC(=O)C4CC4)cn3n2)c1)c1ccccc1C(F)(F)F,%Inh,FGFR1,1%
same,%Inh,FGFR2,23%
same,%Inh,FGFR3,0%
same,%Inh,FGFR4,2%
same,%Inh,FGR,55%
same,%Inh,FLT1,99.7%
same,%Inh,FLT3-autoinhibited,0%
same,%Inh,FLT3,20%
same,%Inh,FLT4,99.9%
same,%Inh,FRK,30%
same,%Inh,FYN,33%
same,%Inh,GAK,4%
same,%Inh,"GCN2(Kin.Dom.2,S808G)",7%
same,%Inh,GRK1,9%
same,%Inh,GRK2,0%
same,%Inh,GRK3,0%
same,%Inh,GRK4,46%
same,%Inh,GRK7,0%
same,%Inh,GSK3A,7%
same,%Inh,GSK3B; [1],0%
Nc1ncnc2c1nc(-c1ccccc1)n2-c1ccccc1 [SKF-97293],%Inh,FGFR1,12%
same,%Inh,FGFR2,20%
same,%Inh,FGFR3,0%
same,%Inh,FGFR4,0%
same,%Inh,FGR,31%
same,%Inh,FLT1,9%
same,%Inh,FLT3-autoinhibited,14%
same,%Inh,FLT3,20%
same,%Inh,FLT4,0%
same,%Inh,FRK,0%
same,%Inh,FYN,0%
same,%Inh,GAK,1%
same,%Inh,"GCN2(Kin.Dom.2,S808G)",0%
same,%Inh,GRK1,36%
same,%Inh,GRK2,0%
same,%Inh,GRK3,13%
same,%Inh,GRK4,13%
same,%Inh,GRK7,43%
same,%Inh,GSK3A,0%
same,%Inh,GSK3B; [1],40%
Nc1ncc(-c2ccc3nccc(-c4ccncc4)c3c2)cc1S(=O)(=O)N1CCOCC1 [GSK1627798],%Inh,FGFR1,0%
same,%Inh,FGFR2,0%
same,%Inh,FGFR3,6%
same,%Inh,FGFR4,0%
same,%Inh,FGR,24%
same,%Inh,FLT1,22%
same,%Inh,FLT3-autoinhibited,0%
same,%Inh,FLT3,0%
same,%Inh,FLT4,0%
same,%Inh,FRK,8%
same,%Inh,FYN,14%
same,%Inh,GAK,6%
same,%Inh,"GCN2(Kin.Dom.2,S808G)",3%
same,%Inh,GRK1,1%
same,%Inh,GRK2,0%
same,%Inh,GRK3,17%
same,%Inh,GRK4,1%
same,%Inh,GRK7,0%
same,%Inh,GSK3A,1%
same,%Inh,GSK3B; [1],3%
COc1ccc(CNC(=O)NC2CCN(c3ccnc(Nc4ccc(F)cc4)n3)CC2)cc1 [GSK1379788],%Inh,FGFR1,0%
same,%Inh,FGFR2,0%
same,%Inh,FGFR3,8%
same,%Inh,FGFR4,0%
same,%Inh,FGR,19%
same,%Inh,FLT1,16%
same,%Inh,FLT3-autoinhibited,0%
same,%Inh,FLT3,0%
same,%Inh,FLT4,0%
same,%Inh,FRK,0%
same,%Inh,FYN,8%
same,%Inh,GAK,0%
same,%Inh,"GCN2(Kin.Dom.2,S808G)",0%
same,%Inh,GRK1,0%
same,%Inh,GRK2,0%
same,%Inh,GRK3,57%
same,%Inh,GRK4,0%
same,%Inh,GRK7,0%
same,%Inh,GSK3A,2%
same,%Inh,GSK3B; [1],0%
O=C(Nc1cccc(-c2nn3ccccc3c2-c2ccnc(Nc3cccc(C(F)(F)F)c3)n2)c1)c1c(F)cccc1F [GSK292658],%Inh,FGFR1,0%
same,%Inh,FGFR2,20%
same,%Inh,FGFR3,9%
same,%Inh,FGFR4,0%
same,%Inh,FGR,92.5%
same,%Inh,FLT1,78%
same,%Inh,FLT3-autoinhibited,5%
same,%Inh,FLT3,62%
same,%Inh,FLT4,36%
same,%Inh,FRK,72%
same,%Inh,FYN,56%
same,%Inh,GAK,3%
same,%Inh,"GCN2(Kin.Dom.2,S808G)",10%
same,%Inh,GRK1,3%
same,%Inh,GRK2,0%
same,%Inh,GRK3,0%
same,%Inh,GRK4,15%
same,%Inh,GRK7,3%
same,%Inh,GSK3A,5%
same,%Inh,GSK3B; [1],4%
CN1CCN(Cc2cccc(-c3ccc4c(Nc5ccc(Oc6ccccc6)cc5)ccnc4c3)c2)CC1 [GW578342],%Inh,FGFR1,22%
same,%Inh,FGFR2,0%
same,%Inh,FGFR3,17%
same,%Inh,FGFR4,0%
same,%Inh,FGR,92.4%
same,%Inh,FLT1,45%
same,%Inh,FLT3-autoinhibited,36%
same,%Inh,FLT3,93.2%
same,%Inh,FLT4,43%
same,%Inh,FRK,19%
same,%Inh,FYN,83%
same,%Inh,GAK,3%
same,%Inh,"GCN2(Kin.Dom.2,S808G)",0%
same,%Inh,GRK1,1%
same,%Inh,GRK2,2%
same,%Inh,GRK3,37%
same,%Inh,GRK4,0%
same,%Inh,GRK7,0%
same,%Inh,GSK3A,16%
same,%Inh,GSK3B; [1],0%
COc1cccc(-c2ccc3c(NC(=O)C4CC4)n[nH]c3n2)c1 [SB-710903],%Inh,FGFR1,0%
same,%Inh,FGFR2,0%
same,%Inh,FGFR3,0%
same,%Inh,FGFR4,9%
same,%Inh,FGR,26%
same,%Inh,FLT1,8%
same,%Inh,FLT3-autoinhibited,0%
same,%Inh,FLT3,0%
same,%Inh,FLT4,1%
same,%Inh,FRK,0%
same,%Inh,FYN,0%
same,%Inh,GAK,3%
same,%Inh,"GCN2(Kin.Dom.2,S808G)",1%
same,%Inh,GRK1,5%
same,%Inh,GRK2,0%
same,%Inh,GRK3,75%
same,%Inh,GRK4,0%
same,%Inh,GRK7,0%
same,%Inh,GSK3A,88%
same,%Inh,GSK3B; 1 µM,43%
